Measured values published in PubChem BioAssay AID493056 (National Center for Advancing Translational Sciences (NCATS), 2011).
In all, about 360,000 compounds went through this assay and about 2,400 (0.67%) were called active. The list comes from a sample in which actives are over-represented; it also holds similar structures and randomly drawn compounds. A number with no mark means an inactive call. Rule as the data show it: active = enhancement above about 30%; inactive = the rest. Peptide text beside a SMILES is read from it. * marks the point of attachment. OPac = O=C(CO*)c1ccccc1; Bz = O=C(c1ccccc1)*

Target: Thyrotropin-releasing hormone receptor (Homo sapiens) (UniProt P34981)
Assay: qHTS for Small Molecule Agonists and Allosteric Enhancers of Human TRH Receptor: Primary Screen for Enhancers; also: 0% is about no effect
Settings: TRHR cells, fluo-8 calcium fluorescence, EC20 TRH enhancement; at 2 µM; stronger effect = higher value
Excerpt: NIH Chemical Genomics Center [NCGC] NIH Molecular Libraries Probe Centers Network [MLPCN] MLPCN Grant: MH089816-01 Assay Submitter (PI): Marvin Gershengorn This project aims to identify small drug-like molecules that activate (agonists) the thyrotropin releasing hormone (TRH) receptor (TRHR) or enhance its TRH-stimulated activity (allosteric enhancers). TRHR, a drug-accessible cell surface receptor expressed in specific brain regions, and its ligand TRH have been implicated in several central nervous system disorders, including depression and anxiety. Small molecule TRHR agonists or allosteric enhancers that are metabolically stable and able to cross the blood-brain barrier might serve as probes to elucidate the roles of brain TRH receptors in animal models, and might be valuable as lead compounds for the development of drugs to treat patients with central nervous system disorders. Upon TRHR-Gq activation in TRHR cells, intracellular calcium is released from stores in the endoplasmic reticulum. […] This primary screen measures compound-induced enhancement of an EC20 stimulation of the receptor by its native ligand.
For the HTS assay freshly prepared cells are plated at a density of 2000/well in 3 ul of complete DMEM medium containing 10% serum in 1536-well plates and cultured over night at 37 C in a humidified incubator with 5% CO2. The next day, 2 ul of a no wash calcium dye (ABD Bioquest) was added to the cells and plates were incubated at room temperature for 1 hour. For the assay, assay plates were loaded into the FDSS kinetic plate reader. A 10 cycle (1 second/cycle) baseline measurement is taken and then the FDSS online 1536 pintool delivers 23 nl of compound library (as well as TRH controls) to the plate. The plate is measured for kinetically at 1 cycle/sec for 180 seconds and is considered to be the agonist portion of the assay (eg, compounds which activate a positive calcium response during this portion are flagged as potential agonists). Following the 180 second read, 1 ul of either an EC20 (positive modulation assay) is delivered by an onboard pipette head. Measurements are taken kinetically for an additional 180 seconds. TRHR FDSS Screening Protocol 1. Reagent, 3 uL 2000 cells/well 1536 TC treated Black plate in media containing 10% FCS 2. Time, 18 hours, 33.5C 5% CO2 (cells grown at 37C) 3. Reagent, 2 uL ABD fluo-8 Ca dye 4. Time, 30 min-1.5hrs hours, Room temp (6 plates/batch) 5. Detector, EX 480/EM 530C, FDSS 10 cycles baseline (1sec/cycle) 6. Compound, 23 nL of stock solution from library 7. Detector, EX 480/EM 530C, FDSS 230 cycles (1sec/cycle) Agonist mode 8. Compound, 1 ul EC20 of TRH made up in HEPES HBSS, 10 nM final 9. Detector, EX 480/EM 530C, FDSS 100 cycles (1sec/cycle) Potentiator mode

Thyrotropin-releasing hormone receptor (Homo sapiens), sequence (P34981 whole entry, looked up): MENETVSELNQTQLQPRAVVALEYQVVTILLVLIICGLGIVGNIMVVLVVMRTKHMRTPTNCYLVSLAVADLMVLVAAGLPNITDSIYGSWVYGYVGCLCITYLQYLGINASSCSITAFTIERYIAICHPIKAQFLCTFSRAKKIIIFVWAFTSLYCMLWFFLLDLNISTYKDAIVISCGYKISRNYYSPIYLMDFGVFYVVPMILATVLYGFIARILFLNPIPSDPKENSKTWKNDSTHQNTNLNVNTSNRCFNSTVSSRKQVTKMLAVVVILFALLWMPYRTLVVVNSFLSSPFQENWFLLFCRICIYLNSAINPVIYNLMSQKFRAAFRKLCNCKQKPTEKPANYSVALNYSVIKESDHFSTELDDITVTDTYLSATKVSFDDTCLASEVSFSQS

| Structure (SMILES) | enhancement |
| --- | --- |
| O=C(O)c1ccc(Nc2nc(-c3ccccc3)c3cc(Br)ccc3n2)cc1 | 7.15% |
| COc1ccc(Cl)cc1NC(=O)CCn1c(=O)c2cccn2c2ccccc21 | 1.46% |
| O=C(Cn1nc(Cc2cccnc2)c2ccccc2c1=O)NCC1COc2ccccc2O1 (centres undefined) | 0.892% |
| CCn1c(=O)c(=O)n(CC)c2cc(N3CCCCC3)c(NC(=O)c3cccc(F)c3)cc21 | 4.18% |
| Cc1ccccc1CC1(CO)CCCN(Cc2ccc3c(c2)OCCO3)C1 (centres undefined) | 2.06% |
| CCOC(=O)/C(C#N)=C\c1c(C)cc(C)c(COC(C)=O)c1C | 14.9% |
| CCCc1cc(=O)[nH]c(SCC(=O)N2C(C)CCCC2C)n1 (centres undefined) | 6.92% |
| Cc1ccc(O)c(NC(=O)c2cc(-c3ccc(F)cc3)no2)c1 | -8.05% |
| CCOC(=O)c1cc(-c2ccccc2)n(CCC(=O)Nc2ccccc2CC)c1C | 14% |
| COc1ccc(CCNC(=O)C(=O)NCC(c2ccco2)S(=O)(=O)c2cccs2)cc1OC (centres undefined) | -2.44% |
| COC1=C/C(=C/c2c(N)n3nc(CC(=O)N4CCOCC4)sc3nc2=O)C=CC1=O | 2.92% |
| COc1ccc(Cl)cc1-n1c(CCC(=O)O)ccc1-c1ccc(C)cc1 | 7.8% |
| Oc1ccc(Cl)cc1C1C=C(c2ccc3c(c2)OCO3)NC(c2c(F)cccc2Cl)N1 (centres undefined) | -2.95% |
| Cc1ccccc1OCc1ccc(-c2nc(C#N)c(N3CCCCC3)o2)o1 | 0.624% |
| O=C(CCl)NNc1nc(-c2ccccc2)c2cc(Cl)ccc2n1 | 32.4% (active) |
| COn1c(-c2ccc(Cl)cc2Cl)nc2ncccc21 | 31.3% (active) |
| CCC(CC)c1nnc(NC(=O)c2nn(C)c(=O)c3ccccc23)s1 | 6.49% |
| C/C(=N/OC(=O)c1ccc(Br)cc1)c1ccc(C)cc1 | 61.7% (active) |
| CN1CCN(c2oc(-c3ccc(COc4ccc(Cl)cc4)o3)nc2C#N)CC1 | 0.896% |
| Cc1oc(-c2ccccc2F)nc1CN1CCC(C(=O)NCCc2ccc(Cl)cc2)CC1 | 31.8% (active) |
| Cc1ccc(-n2cnc3cc(C(=O)NCCC4=CCCCC4)ccc32)cc1Cl | -5.29% |
| O=c1c2cccnc2n(Cc2cccc(F)c2)c(=O)n1Cc1ccccc1Cl | -4.81% |

| Structure (SMILES) | enhancement |
| --- | --- |
| CN(C)S(=O)(=O)c1cccc(NC(=S)NCc2ccc3c(c2)OCO3)c1 | 34% (active) |
| O=[S+]([O-])(c1ccc2c(c1)OCCO2)N1CCN([S+](=O)([O-])c2c(Cl)cc(Cl)cc2Br)CC1 | -1.85% |
| O=C1N=C(N2CCOCC2)S/C1=C\C=C/c1ccccc1 | -2.61% |
| CC(NC(=O)COc1ccccc1)C(=O)NC1=NCCS1 (centres undefined) | 1.42% |
| O=C(CNC(=O)c1ccccc1)NCC(=O)OCC(=O)c1ccccc1 (Bz-Gly-Gly-OPac) | 48.2% (active) |
| Cc1cc2nc(-c3ccc(NC(=O)c4cc5ccccc5o4)cc3)oc2cc1C | -7.25% |
| COc1ccc(Cc2nc3ccc(C(=O)NCc4ccccc4Cl)cc3o2)cc1 | 3.9% |
| COc1ccc(NC(=O)CSc2ncnc3[nH]ncc23)cc1 | 3.87% |
| CCN(CC)c1cc(NC2CCCCC2)c2c3c(onc13)-c1ccccc1C2=O | 3.4% |
| COc1ccccc1C(=O)NCc1nnc(SC(C)C(=O)Nc2nccs2)n1C (centres undefined) | -2.08% |
| Cc1ccccc1-n1nc(C)c2cc(C(=O)NC3CC3)sc21 | -3% |
| CC1=CC(C)(C)N(C(=O)CSc2nnc(-c3ccccc3)o2)c2ccc(C)cc21 | 35.8% (active) |
| COc1ccc(N2CCN(C(=O)C3CCCN(C(=O)c4cc5sccc5n4C)C3)CC2)cc1 (centres undefined) | 32.5% (active) |
| COc1ccc(NC(=O)C2CCCN(S(=O)(=O)c3cccc4nonc34)C2)cc1Cl (centres undefined) | -6.01% |
| COc1ccc(-c2c3c(=O)n(C)c(=O)n(C)c3c3c(C)nc4ccccc4n23)cc1 | -1.08% |
| Cc1ccc(C)c(NC(=O)CSC2=Nc3ccccc3N=C(c3ccc(F)cc3)C2)c1 | -0.667% |
| COc1ccc(C2COC(=O)C2=N)c(NC(=O)c2ccccc2)c1 (centres undefined) | -7.29% |
| COc1ccc(Cc2n[nH]c(=S)n2NC(=O)Nc2ccc(C)cc2)cc1 | -6.6% |
| CCOC(=O)Cc1csc(NC(=O)CN(C)S(=O)(=O)c2ccc3c(c2)CCC(=O)N3)n1 | 32.8% (active) |
| Cc1cccc(-c2nc(SCc3ccc(Br)cc3)n3[nH]c(=O)cc3n2)c1 | 4.69% |
| CCOc1ccc(NC(=O)C2CCN(S(=O)(=O)c3cc(-c4noc(C)n4)ccc3C)CC2)cc1 | 0.0598% |
| O=C(NC1CCCCCCC1)c1cccs1 | -1.69% |
